Source: PubChem BioAssay
Rows were chosen to be rich in hits. Some 6.1% of all compounds tested hit in one or more screens of this group.
RORgamma inh = qHTS for inhibitors of ROR gamma transcriptional activity; Nuclear receptor ROR-gamma (Mus musculus), P51450; 310,000 compounds, 5.4% hits; AID 2551, 2010; Potency, µM (series often up to 53.6 µM), for the others: top-dose activity change, negative = inhibition, usual class: inhibitors; Drosophila S2 Gal4-RORgamma UAS-luciferase reporter, 20 h; further: on the % scale 0 is the no-effect control and ±100 the full control effect; nearly all actives have a fitted effect of over 60% in size
Target sequence (P51450 whole entry, looked up, the tested form may be a part): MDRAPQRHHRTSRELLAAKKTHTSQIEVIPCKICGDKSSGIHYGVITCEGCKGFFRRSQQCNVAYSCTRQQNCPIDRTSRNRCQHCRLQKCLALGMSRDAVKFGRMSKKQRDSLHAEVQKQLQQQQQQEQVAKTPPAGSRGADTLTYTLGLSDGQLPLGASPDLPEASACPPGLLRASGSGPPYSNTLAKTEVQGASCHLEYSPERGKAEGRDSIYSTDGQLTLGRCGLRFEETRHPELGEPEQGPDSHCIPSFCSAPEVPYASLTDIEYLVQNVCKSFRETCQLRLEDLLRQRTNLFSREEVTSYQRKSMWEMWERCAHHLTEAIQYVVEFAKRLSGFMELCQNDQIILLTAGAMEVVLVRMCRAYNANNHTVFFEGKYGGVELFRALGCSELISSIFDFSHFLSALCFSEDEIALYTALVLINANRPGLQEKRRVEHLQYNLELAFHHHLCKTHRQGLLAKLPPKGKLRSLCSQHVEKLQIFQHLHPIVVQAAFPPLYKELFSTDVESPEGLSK
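A Gal4/UAS one-hybrid system in insect cells: metallothionein-promoter Gal4–ROR gamma fusion plus Photinus luciferase reporter. Copper sulfate 700 uM final, 20 hr ambient incubation, luminescent detection after 10 min with reagent.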
Gal4-VP16 FLuc = VP16 counterscreen qHTS for inhibitors of ROR gamma transcriptional activity; Drosophila S2 Gal4-VP16 UAS-luciferase, luminescence, 20 h; Potency, µM (series often up to 53.6 µM), for the others: top-dose activity, negative = inhibition, hits mostly inhibitors; 310,000 compounds, 3.5% hits;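 further: Gal4-VP16 expression switched on by copper sulfate through the metallothionein promoter; on the % scale 0 is the no-effect control and ±100 the full control effect; nearly all actives have a fitted effect of over 50% in size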
S2 tox = Viability Counterscreen for Primary qHTS for Inhibitors of ATXN expression; S2 cells (HEK-293 line with an ATXN2-luciferase reporter) viability, CellTiter-Fluor protease fluorescence, 24 h; Potency, µM (top dose mostly 56.7 µM), actives largely listed as cytotoxic; 400,000 compounds, 0.49% hits; further: nearly all actives have a fitted effect of over 40% in size
HepG2 viability = qHTS for Inhibitors of TGF-b: Cytotox Counterscreen | HepG2 CAGA-GFP viability, ATP luminescence, 18 h | Potency, µM (top dose mostly 46.1 µM), for the others: at the highest dose activity change, negative = cytotoxicity, actives largely listed as cytotoxic | 410,000 compounds, 0.76% hits
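HepG2 CAGA-GFP cells (1000/well, DMEM with 1% FBS) received compound, then TGF-beta at 500 pg/mL final, and were incubated 18 hours at 37 degrees C. Viability was read by CellTiter-Glo luminescence. Media-only wells were set as complete cell-killing and DMSO as no toxicity.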
ATXN2 expr inh = Primary qHTS for Inhibitors of ATXN expression. 360,000 compounds, 0.72% hits. Potency, µM (top dose mostly 57 µM), without a hit: at the top dose activity change, negative = inhibition, most hits filed as inhibitors. HEK-293 ATXN2-luciferase reporter, luminescence, 24 h. AID 1745845, 2022; further: on the % scale 0 is the no-effect control and ±100 the full control effect; nearly all actives have a fitted effect of over 55% in size
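ATXN2-luciferase reporter cells (luciferase flanked by upstream and downstream ATXN2 gene portions) were treated 24 h at 37 °C with compounds at up to 57 uM. SteadyGlo luminescence gave expression; GF-AFC fluorescence gave viability.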
TGFb SMAD3 inh = qHTS for Inhibitors of TGF-b; HepG2 CAGA-GFP TGF-b/SMAD3 reporter, GFP fluorescence, 18 h; TGF-beta stimulated, 500 pg/mL final; Potency, µM (titrated, usually from 46.1 µM), inactives show at the top dose activity, negative = inhibition, actives largely listed as inhibitors; 410,000 compounds, 1.2% hits; AID 588855, 2011; further: on the % scale 0 is the no-effect control and ±100 the full control effect; nearly all actives have a fitted effect of over 65% in size
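Inhibition of TGF-beta-driven CAGA-GFP reporter expression in HEPG2 cells is measured by cellular GFP fluorescence after 18 h stimulation with 500 pg/mL recombinant TGF-beta in 1% FBS medium at 37 degrees C.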
The depositor's hits bear a star; [ ] = another dose, or the depositor's remark. The call rests on the fitted dose curve; in most records, active means well fitted curve in the direction sought with a large enough effect; inconclusive means small, poorly fitted or top-dose-only effect, or another doubt; inactive means no such curve, though single readings can be large; an effect the other way counts as inactive or inconclusive. Potency means the concentration at half of the fitted maximal effect.

For O=[N+]([O-])c1ccc2c(c1)Cc1cc(F)ccc1-2 the results were S2 tox inactive, HepG2 viability -5.6%, ATXN2 expr inh 0.6% and TGFb SMAD3 inh -6.3%.
CC1C(=O)CC(c2ccccc2)N(C)C1c1ccccc1 (centres undefined) was read as RORgamma inh -31.0%, Gal4-VP16 FLuc 2.9%, S2 tox inactive, HepG2 viability -1.7%, ATXN2 expr inh -20.8% and TGFb SMAD3 inh 2.2%.
Cc1cc(C)n(CCC(=O)N/N=C/c2ccc(Br)c([N+](=O)[O-])c2)n1 was read as RORgamma inh 43.2%, Gal4-VP16 FLuc 6.1%, S2 tox inactive, HepG2 viability -11.7%, ATXN2 expr inh -2.7% and TGFb SMAD3 inh -21.5%.
Screening Cc1cc(C)c(S(=O)(=O)N(C2=NCCS2)S(=O)(=O)c2c(C)cc(C)cc2C)c(C)c1 returned RORgamma inh 15.8µM*, Gal4-VP16 FLuc -8.1%, S2 tox inactive, HepG2 viability -1.8%, ATXN2 expr inh -0.9% and TGFb SMAD3 inh -4.3%.
CC(=O)N1c2ccc(S(=O)(=O)N3CCCCCC3)cc2CC1C(=O)NCc1ccccc1F (centres undefined) was read as S2 tox inactive, HepG2 viability -5.1%, ATXN2 expr inh 8.6% and TGFb SMAD3 inh -6.6%.
Screening COc1ccc(-c2cc3nc(C)n(N)c(=O)c3s2)cc1 returned RORgamma inh 1.78µM*, Gal4-VP16 FLuc 1.26µM*, S2 tox inactive, HepG2 viability 2.82µM* and TGFb SMAD3 inh 30.8%.
`O=C(CCS(=O)(=O)c1nc(-c2cccs2)cc(C(F)(F)F)n1)Nc1ccc(F)c(Cl)c1` gave HepG2 viability 11.2µM* and TGFb SMAD3 inh 20µM*.
Screening O=C1NC[C@H](Cc2ccc(O)cc2)N(C[C@@H]2CCCN2C[C@H](Cc2ccccc2)N2C[C@H](Cc3ccccc3)N(CC3CCCCCC3)C(=O)C2=O)C1=O returned S2 tox inconclusive and ATXN2 expr inh -10.8%.
For Cn1cc(CN2CCC(C(=O)NC(c3ccc(-c4ccccc4)cc3)c3cnccn3)CC2)c2ccccc21 (centres undefined) the results were S2 tox 20µM*, HepG2 viability 11.2µM*, ATXN2 expr inh -23.4% and TGFb SMAD3 inh inconclusive.
O=C(c1n[nH]c2c1CCCC2)N1CCOc2ccc(C(O)C3CCCCC3)cc2C1 (centres undefined) was read as S2 tox inactive.
O=C(CN1C(=O)/C(=C2\SC(=S)N(C3CCS(=O)(=O)C3)C2=O)c2ccccc21)Nc1ccccc1 (centres undefined) was read as RORgamma inh 0.891µM*, Gal4-VP16 FLuc -20.9%, S2 tox inactive, HepG2 viability 27.1%, ATXN2 expr inh -10.9% and TGFb SMAD3 inh 13.1%.
`CCCCn1c(CNC(=O)C23CC4CC(CC(C4)C2)C3)nnc1SCC(=O)Nc1ccc(F)cc1` gave S2 tox inconclusive, HepG2 viability -36.2%, ATXN2 expr inh inconclusive and TGFb SMAD3 inh inconclusive.
CN1C(=O)/C(=C/c2ccccc2OCc2ccc(C(=O)O)cc2)NC1=S was read as RORgamma inh 9.8%, Gal4-VP16 FLuc -21.5%, S2 tox inactive, HepG2 viability 17.1%, ATXN2 expr inh 3.4% and TGFb SMAD3 inh -2.1%.
CCC1CCCCN1CCn1c(=S)[nH]c2cc(OC)c(OC)cc2c1=O (centres undefined) was read as RORgamma inh 10µM*, Gal4-VP16 FLuc -14.1%, S2 tox inconclusive, HepG2 viability -5.7%, ATXN2 expr inh -7.9% and TGFb SMAD3 inh 18.6%.
Screening CC1CCN(c2oc(-c3ccc(COc4ccccc4)o3)nc2C#N)CC1 returned S2 tox inactive, HepG2 viability -7.5%, ATXN2 expr inh -6.8% and TGFb SMAD3 inh 0.7%.
CCN(CC)CCNC(=O)c1c(C)oc2ncnc(N3CCOCC3)c12 was read as HepG2 viability -31.9% and TGFb SMAD3 inh -9.3%.
For CCOC(=O)Cc1ccc(NC(=O)c2ccc(C(C)(C)C)cc2)cc1 the results were RORgamma inh 0.199µM*, Gal4-VP16 FLuc inconclusive, S2 tox inconclusive, HepG2 viability -56.7%, ATXN2 expr inh 2.82µM* and TGFb SMAD3 inh -17.1%.
COc1ccc(C(C(=O)NC2CCCCC2)N(C(=O)CCl)c2ccc(C)cc2)cc1 (centres undefined) was read as RORgamma inh -30.5%, Gal4-VP16 FLuc 0.2%, HepG2 viability -39.5%, ATXN2 expr inh inconclusive and TGFb SMAD3 inh inconclusive.
O=C(NC(=S)Nc1ccc(N2CCOCC2)c(Cl)c1)C(c1ccccc1)c1ccccc1 was read as RORgamma inh 2.82µM*, Gal4-VP16 FLuc 5.62µM*, S2 tox inactive, HepG2 viability -0.8%, ATXN2 expr inh -5.2% and TGFb SMAD3 inh 0.0%.
CC1CC(C)(C)NC(=S)N1CCCC(=O)Nc1ccc(Cl)cc1 (centres undefined) was read as RORgamma inh 3.98µM*, Gal4-VP16 FLuc inconclusive, S2 tox inactive, HepG2 viability -21.2%, ATXN2 expr inh -9.7% and TGFb SMAD3 inh 2.4%.
For COc1ccc([N+](=O)[O-])cc1/C=N/NC(=O)Cc1ccccc1 the results were RORgamma inh 7.94µM*, Gal4-VP16 FLuc inconclusive, S2 tox inactive, HepG2 viability 22.3% and TGFb SMAD3 inh 2.5%.
`CCSc1nnc2c(n1)OC(c1ccc(OC)c(OC)c1)N(C(C)=O)c1ccccc1-2` (centres undefined) gave S2 tox inactive, HepG2 viability -15.9%, ATXN2 expr inh 11.6% and TGFb SMAD3 inh 0.0%.
For O=C(CC12CC3CC(CC(C3)C1)C2)NC(=S)Nc1ccc(CN2CCOCC2)cc1 the results were RORgamma inh 1.58µM*, Gal4-VP16 FLuc 10µM*, S2 tox inactive, HepG2 viability 0.1%, ATXN2 expr inh -10.8% and TGFb SMAD3 inh -3.8%.
`COc1ccc(CNC(=O)Cn2c(=O)cc(-c3ccccc3)c3c(C)nn(C)c32)cc1` gave S2 tox inactive, HepG2 viability -28.4%, ATXN2 expr inh -4.0% and TGFb SMAD3 inh -11.6%.
CCCC(C)c1nnc(NC(=O)c2cc(C(=O)OC)cc([N+](=O)[O-])c2)s1 (centres undefined) was read as RORgamma inh 10µM*, Gal4-VP16 FLuc 15.8µM*, S2 tox inactive, HepG2 viability -36.2%, ATXN2 expr inh 2.8% and TGFb SMAD3 inh inconclusive.
`COc1cccc([C@@H]2Oc3ccc(OC)cc3C(=O)[C@H]2OC(=O)N[C@H]2CCCc3ccccc32)c1` gave RORgamma inh -5.8% and Gal4-VP16 FLuc -3.6%.
